In the library only some 12% were active in any assay of this set; here they are far more common.
JMJD2A Tudor inh: blocks the human JMJD2A Tudor domain. O75164. AlphaScreen JMJD2A-Tudor / H3K4me3 peptide binding. Potency, µM (top dose mostly 114 µM), actives largely listed as inhibitors. 390,000 compounds, 4.4% hits; note: nearly all actives have a fitted effect of over 50% in size
HP1b binding inh: blocks HP1-beta chromodomain binding to methylated histone tails | P83916 | AlphaScreen HP1-beta / biotin-H3K9me3 peptide binding | Potency, µM (titrated, usually from 114 µM), hits mostly inhibitors | 390,000 compounds, 0.56% hits; note: nearly all actives have a fitted effect of over 70% in size
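HP1-beta protein (50 nM final) preincubated 30 min at room temperature with biotinylated H3(1-18)K9me3 peptide (50 nM) in PBS pH 7.4, 0.01% Tween-20, then compound added for 30 min. AlphaScreen streptavidin donor/nickel chelate acceptor beads (10 ug/mL final), 30 min dark, luminescence read.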
BAZ2B block: inhibitors of human BAZ2B bromodomain; AID 504333; Q9UIF8; AlphaScreen BAZ2B-H3K14Ac peptide displacement; 360,000 compounds, 4.4% hits; Potency, µM (top dose mostly 114 µM), most hits filed as inhibitors; note: nearly all actives have a fitted effect of over 60% in size
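AlphaScreen displacement of biotin-H3(5-23)K14Ac peptide (50 nM final) from BAZ2B (50 nM final) in PBS pH 7.4, 0.01% Tween-20; complex preformed 30 min RT, then compounds (top 110 uM) 30 min RT, beads 20 min dark.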
Sfp inh: inhibitors of Bacillus subtilis Sfp phosphopantetheinyl transferase | Q9F4F7 | Potency, µM, actives largely listed as inhibitors | Biochemical Sfp PPTase activity, qHTS | AID 1490 | 310,000 compounds, 3.5% hits;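 note: the enzyme is Sfp with the accession as filed and its product quenches rhodamine fluorescence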
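After 15 min at room temperature with compound, 15 nM Sfp received 5 uM rhodamine-CoA plus 12.5 uM BHQ-2-ybbR (50 mM Hepes pH 7.6, 10 mM MgCl2). Rate came from the fluorescence difference over 30 min, ex 525/em 598 nm.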
G9a block: G9a (human) methyltransferase inhibition | Q96KQ7 | G9a H3K9 monomethylation, AlphaScreen, 2 h | Potency, µM (titrated, usually from 102 µM), hits mostly inhibitors | 350,000 compounds, 8.8% hits | AID 504332; note: nearly all actives have a fitted effect of over 75% in size
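AlphaScreen detection with an anti-monomethyl H3K9 antibody quantified product after a 2 h room-temperature reaction containing 500 nM biotinylated H3K9 peptide, 20 µM SAM and 20 nM enzyme, which had been preincubated 15 min with compound.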
Large screens that a line does not name were inactive. Calls come from the whole dose curve; as a rule, active = well fitted curve in the direction sought with a large enough effect; inconclusive = small, poorly fitted or top-dose-only effect, or another doubt; inactive = no such curve, though single readings can be large; an effect the other way counts as inactive or inconclusive.

Nc1ncnc(N)c1N=Nc1ccccc1	none
O=C(Nc1cccc(-c2csc(Nc3ccc(Cl)cc3)n2)c1)c1cc([N+](=O)[O-])cc(C(F)(F)F)c1	none
COCCCNC(=O)c1oc2ccc(S(=O)(=O)N3CCOCC3)cc2c1C	JMJD2A Tudor inh 89µM
COc1cc(C)c(Cc2cnc(N)nc2N)cc1OC	none (no result: JMJD2A Tudor inh, HP1b binding inh)
OC(CN1CCCCC1)Cn1c2ccc(Cl)cc2c2cc(Cl)ccc21 (centres undefined)	Sfp inh 50µM, G9a block inconclusive
Cc1cccc(OCC(=O)N/N=C/c2cccn2C)c1	JMJD2A Tudor inh inconclusive, G9a block inconclusive
NC(=O)C1CCN(C(=O)/C=C/c2ccco2)CC1	Sfp inh inconclusive, G9a block 8.9µM
COc1ccc(Cl)cc1-c1nc(-c2ccc(NC(=O)c3cccs3)cc2)no1	none
CCn1ncc(-c2csc(N)n2)c1C	BAZ2B block inconclusive
CC(=O)N1C(C(=O)O)Cc2c([nH]c3ccccc23)C1(C)C (centres undefined)	none
CCOc1ccc(-n2ccnc(SCC(=O)NCc3cccc(OC)c3)c2=O)cc1	none (no result: Sfp inh)
Cc1c(C(=O)N2CCCCCC2)c(S(=O)(=O)NCc2ccccc2)c(C)n1C	none (no result: Sfp inh)
COc1ccc(CCNC(=O)c2ccc3c(Cl)c4c(nc3c2)CCCC4)c(OC)c1	none (no result: Sfp inh)
CCOC(=O)COn1c(=O)c(-c2ccc(OC)cc2)[n+]([O-])c2ccccc21	none
O=S(=O)(Nc1cc(S(=O)(=O)N2CCOCC2)ccc1O)c1ccc2c(c1)OCCCO2	HP1b binding inh inconclusive, BAZ2B block 56µM, G9a block 1.3µM (no result: Sfp inh)
COc1ccc(N2CCN(C(=O)CCc3ccccc3OC)CC2)cc1	JMJD2A Tudor inh inconclusive, BAZ2B block inconclusive, G9a block 79µM
O=c1[nH]c2ccc(N=Cc3c(O)ccc4cc(Br)ccc34)cc2[nH]1	JMJD2A Tudor inh 44.7µM, BAZ2B block inconclusive, G9a block 1.58µM
Cc1ccc(C(=O)Nc2ccc(Br)cc2)cc1S(=O)(=O)Nc1ccccn1	G9a block 79µM
O=C(CN1CCCN(S(=O)(=O)c2ccc(Br)s2)CC1)Nc1ccc(Cl)cc1	none
C=CCNC(=O)c1cc(Cl)cc(Cl)c1	JMJD2A Tudor inh 45µM
O=C(COC(=O)c1ccccn1)Nc1ccccc1Cl	JMJD2A Tudor inh 32µM, BAZ2B block inconclusive, Sfp inh inconclusive, G9a block 10µM
CC(=O)NC(Nc1nc2c(s1)CCCC2)(C(F)(F)F)C(F)(F)F	HP1b binding inh inconclusive, G9a block 50µM
CN(C)c1ccc(/C=C(\NC(=O)c2ccccc2)C(=O)NCCCN2CCOCC2)cc1	none (no result: G9a block)
Cc1ccc(S(=O)(=O)NNC(=O)C2CCN(Cc3ccccc3)CC2)cc1	JMJD2A Tudor inh 79.4µM
O=C(COC(=O)c1cc2c(s1)CCCC2)Nc1ccc(Cl)cn1	G9a block inconclusive
Cc1ccc(-c2nn(-c3ccccc3)cc2C2CC(c3ccccc3)=NN2C(=O)CCC(=O)O)cc1 (centres undefined)	BAZ2B block inconclusive (no result: G9a block)
CCOc1ccc(CCNC(=O)C2Cc3ccccc3N2C(=O)CC)cc1OCC (centres undefined)	none (no result: Sfp inh)
COc1ccc(OC)c(NC(=O)N2CCN(Cc3nc4ccc(C)cc4o3)CC2)c1	BAZ2B block inconclusive (no result: Sfp inh)
CN1N=C(C(=O)N2CCc3c([nH]c4ccccc34)C2c2ccccc2Cl)CCC1=O (centres undefined)	JMJD2A Tudor inh 32µM, G9a block inconclusive
Cc1ccc(-c2nc(C(=O)NC3CCCCCC3)no2)cc1	JMJD2A Tudor inh 15.8µM (no result: BAZ2B block, Sfp inh, G9a block)
O=C(CSc1nnc(-c2ccco2)n1CC1CCCO1)c1ccc(F)cc1 (centres undefined)	JMJD2A Tudor inh 3.2µM, HP1b binding inh inconclusive, Sfp inh 50µM, G9a block 45µM
c1ccc(-c2csc(Nc3cccnc3)n2)cc1	Sfp inh 32µM
COc1ccc(N2CCN(C(=O)CCNC(=O)c3ccc(C(C)(C)C)cc3)CC2)cc1	JMJD2A Tudor inh inconclusive, BAZ2B block inconclusive, G9a block 45µM
CCCC1(C(=O)OCC)NC(c2ccc(O)cc2)C2C(=O)N(c3cccc(C(C)=O)c3)C(=O)C21 (centres undefined)	none
CN(C)CCN(C(=O)c1cccs1)c1nc2cc3c(cc2s1)OCCO3	G9a block inconclusive
CNC(=O)c1c(NC(=O)c2nc3ccccc3s2)sc2c1CCC2	Sfp inh 17.8µM, G9a block 39.8µM (no result: JMJD2A Tudor inh, HP1b binding inh)
Cc1cc(=O)[nH]c(SCC(=O)Nc2nc3ccccc3s2)n1	BAZ2B block inconclusive, Sfp inh 79.4µM, G9a block 31.6µM
COc1ccccc1S(=O)(=O)Nc1ccc2cn[nH]c2c1	none
